Results: PubChem BioAssay AID651661 (Broad Institute, 2012)
Out of some 350,000 compounds screened, about 2,300 (0.66%) were called active. What follows is part of a selection rich in actives, with near analogues and random picks from the rest. Unmarked numbers belong to inactive results.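 How the source made its calls: active means mean inhibition of at least 50% after viability correction, with every replicate also passing that limit; inconclusive means mean reaches 50% but only one of two replicates passes; inactive means the rest.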

assay: blockers of EWS/Fli transcriptional output – A673 cells, NR0B1 luciferase, luminescence, MLPCN library, primary screen (AID 651661); settings: A673 NR0B1-luciferase reporter, viability-normalised; at 12.6 µM; stronger effect = higher value;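 further: firefly luciferase signal divided by Alamar Blue viability fluorescence both relative to DMSO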

SMILES | inhibition
Cc1ccc(C(=O)Nc2nc3ccc(Cl)cc3s2)o1 | -92.8%
CC(C)c1cc(C(=O)NC2CCCCCC2)c2ccccc2n1 | -3.93%
CCCNC(=O)c1c(Cl)cnn1-c1ccc(C)cc1 | -130%
CC(=O)Nc1cccc(-c2ccnc3c2CC(C)(C(=O)NCc2ccco2)O3)c1 (stereo not drawn) | 47.3%
COc1ccc(NC(=O)C2(C)Cc3c(-c4cccc(NC(C)=O)c4)ccnc3O2)cc1OC (stereo not drawn) | 12.4%
CC(C)CNC(=O)C(=O)Nc1ccc(N(C)C)cc1 | -41.5%
O=C(NC[C@@H]1[C@@H](c2ccccc2)[C@H](CO)N1C(=O)C1CCC1)NC1CCCC1 | 14.7%
Cc1ccc2nc(-c3ccc(Br)cc3)cn2c1 | 71.9% (active)
C[C@H]1CN([C@@H](C)CO)C(=O)c2cccc(NC(=O)Nc3ccc(C(F)(F)F)cc3)c2O[C@H]1CN(C)C(=O)NC1CCCCC1 | 56.1% (active)
C[C@H](CO)N1C[C@H](C)[C@@H](CN(C)C(=O)C2CCCCC2)OCCCC[C@H](C)Oc2ccc(N(C)C)cc2C1=O | -2.95%
Cc1ccc(-c2nc3ccc(Cl)cn3c2Cc2ccccc2)cc1 | -80.4%
CC(C)Cn1c(N)c(C(=O)COC(=O)CN2C(=O)C3CC=CCC3C2=O)c(=O)n(C)c1=O (stereo not drawn) | 10.8%
COc1ccc(-c2cc(NC=O)c3ncc(-c4cc(OC)c(OC)c(OC)c4)n3c2)c(OC)c1 | 52.4% (active)
CCCc1cc(=O)[nH]c(SCC(=O)N2C(C)CCCC2C)n1 (stereo not drawn) | -0.113%
CO[C@H]1CN(C)C(=O)c2ccc(NC(=O)NC(C)C)cc2OC[C@@H](C)N(C(=O)CN(C)C)C[C@H]1C | 8.16%
C[C@@H]1CN([C@@H](C)CO)S(=O)(=O)c2ccc(C#Cc3cccnc3)cc2O[C@@H]1CN(C)C(=O)CN(C)C | 12.9%
COc1cccc(-c2ccc([C@H]3[C@H]4CN(C(=O)NC(C)C)CC(=O)N4[C@H]3CO)cc2)c1 | 1.6%
C[C@@H]1CN([C@H](C)CO)C(=O)c2cc(NC(=O)Nc3ccc4c(c3)OCO4)ccc2O[C@@H](C)CCCCO[C@@H]1CN(C)Cc1ccc2c(c1)OCO2 | 11.6%
COCC(=O)Nc1ccc2c(c1)C(=O)N(C)C[C@@H](OC)[C@@H](C)CN(CC1CCCCC1)[C@@H](C)CO2 | -0.183%
COc1ccc(NC(=O)C2(C)Cc3c(-c4ccc(C(N)=O)cc4)ccnc3O2)cc1 (stereo not drawn) | 9.42%
C[C@@H]1CCCCO[C@@H](CN(C)Cc2ccc(C(F)(F)F)cc2)[C@@H](C)CN([C@H](C)CO)C(=O)c2cc(NC(=O)Nc3ccccc3)ccc2O1 | -6.47%
Clc1ccc2nc(-c3ccccc3)nc(C(Cl)Cl)c2c1 | 68.5% (active)
N#C[C@@H]1[C@@H](c2ccc(C#Cc3cccc(F)c3)cc2)[C@@H](CO)N1C(=O)C1CCC1 | -10%
COc1ccc(-c2noc(CNC(=O)C(C)Oc3ccccc3)n2)cc1 (stereo not drawn) | -7.08%
CCc1nc2ccccc2c(C(=O)NCc2ccc(OC)cc2)c1C | 22.9%

SMILES | inhibition
COc1ccc(NC(=O)Nc2ccc3c(c2)C(=O)N([C@@H](C)CO)C[C@H](C)[C@H](CN(C)Cc2ccc(C(F)(F)F)cc2)OCCCC[C@H](C)O3)cc1 | 6.84%
CCCC#Cc1ccc2c(c1)O[C@H](CN(C)C(=O)C1CCCCC1)[C@H](C)CN([C@H](C)CO)S2(=O)=O | 9.13%
CN1CCN(C(=O)C[C@H]2CC[C@H]3[C@H](COc4ccc(NC(=O)C5CC5)cc4C(=O)N3C)O2)CC1 | 0.362%
O=C1CN(S(=O)(=O)c2ccccc2)C[C@H]2[C@H](c3ccc(C#CCc4ccccc4)cc3)[C@@H](CO)N12 | -2.75%
COc1ccc(-c2nc3ccc(Br)cn3c2Cc2ccc(C)cc2)cc1OC | -33.3%
COc1ccc(NC(=O)N[C@@H]2C=C[C@H](CC(=O)NC3CCC3)O[C@@H]2CO)cc1 | 3.89%
CC(C)C(C)NC(=O)COc1nc2ccccc2nc1N(C)C1CCCCC1 (stereo not drawn) | 6.59%
C[C@@H]1CN([C@H](C)CO)C(=O)c2cc(NC(=O)Nc3ccc(C(F)(F)F)cc3)ccc2O[C@@H](C)CCCCO[C@@H]1CN(C)Cc1ccc(C(F)(F)F)cc1 | -13.8%
Cc1noc(C)c1NC(=O)N(C)C[C@H]1OCCCC[C@@H](C)Oc2ccc(NS(=O)(=O)c3ccc(Cl)cc3)cc2C(=O)N([C@@H](C)CO)C[C@H]1C | -7.3%
CC1(C(=O)NCC2CCOCC2)Cc2c(-c3cccc(C(N)=O)c3)ccnc2O1 (stereo not drawn) | 0.349%
C[C@@H]1CN([C@H](C)CO)C(=O)c2cc(NC(=O)Nc3ccccc3)ccc2O[C@@H](C)CCCCO[C@H]1CN(C)Cc1ccc(C(F)(F)F)cc1 | 71.6% (active)
COc1ccc(S(=O)(=O)N2CCCCN3[C@H](C2)[C@H](c2ccc(C4=CCCC4)cc2)[C@@H]3CO)cc1 | -9.53%
COc1cnc(-c2ccccn2)nc1Oc1ccc(C(C)(C)C)cc1 | 18.9%
O=C(NCC[C@H]1CC[C@@H](NS(=O)(=O)c2cccc(Cl)c2)[C@@H](CO)O1)c1cnccn1 | -2.88%
CC(=O)Nc1ccc(C=Cc2ccc([N+](=O)[O-])cc2)cc1 | -72.7%
C[C@@H]1CCCCO[C@@H](CN(C)Cc2ccc3c(c2)OCO3)[C@@H](C)CN([C@@H](C)CO)C(=O)c2cc(NC(=O)Nc3ccccc3)ccc2O1 | -8.42%
O=C(NCc1cccc(F)c1)[C@H]1[C@H](CO)[C@H]2Cn3c(cccc3=O)[C@@H]1N2 | -7.63%
O=C(c1cnccn1)N1CC(=O)N2[C@H](C1)[C@@H](c1ccc(C#CC3CCCCC3)cc1)[C@@H]2CO | -6.01%
COCC(=O)N1[C@H](CO)[C@H](c2ccccc2)C12CN(C(=O)NC1CCCCC1)C2 | -12.4%
COC(=O)C[C@@H]1C[C@H]2c3cc(NC(=O)Nc4ccc(F)cc4)ccc3O[C@H]2[C@@H](CO)O1 | 6.58%
O=C(C1CCCCC1)N1CC(=O)N2[C@H](CO)[C@@H](c3ccc(-c4ccccc4F)cc3)[C@@H]2C1 | -0.368%
COc1cccc(NC(=O)N2CC[C@@H]3[C@@H](CO)N(C)c4ccc(-c5cccc(F)c5)cc4[C@@H]32)c1 | -0.284%
C[C@@H]1CCCCO[C@@H](CN(C)C(=O)NC2CCCCC2)[C@@H](C)CN([C@H](C)CO)C(=O)c2cc(NC(=O)CCCCCC(=O)Nc3ccccc3N)ccc2O1 | -0.378%
CC1(C(=O)NCc2ccc(F)c(F)c2)Cc2c(-c3ccc4c(c3)OCO4)ccnc2O1 (stereo not drawn) | 60.1% (active)
CCCNC(=O)N1[C@@H]2Cn3c(ccc(-c4ccc(OC)cc4)c3=O)[C@H]1[C@@H](C(=O)NC1CCC1)[C@@H]2CO | 0.758%

SMILES | inhibition
CCOc1cc(/C=C(/C#N)c2ccc(Cl)cc2)cc(Cl)c1OCC(=O)O | 67.4% (active)
COc1cccc(S(=O)(=O)N(C)C[C@@H]2Oc3ncc(-c4cccc(C(=O)N(C)C)c4)cc3C(=O)N([C@H](C)CO)C[C@H]2C)c1 | -6.58%
O=C(C1CCC1)N1CC[C@@H]2[C@H]1c1cc(C#Cc3ccc(F)cc3)ccc1N[C@@H]2CO | 11%
CN(C)CC#Cc1ccc([C@@H]2[C@H](CO)N3CCCCN(C(=O)Nc4ccc(F)cc4)C[C@@H]23)cc1 | -2.85%
COc1cc(OC)c(C(=O)NCc2ccc3c(c2)OCO3)cc1OC | 9.01%
CC[n+]1cc(C)ccc1/C=C/c1ccc(N(C)C)cc1 | 57.5% (active)
C[C@@H]1CN([C@H](C)CO)C(=O)Cc2cc(NC(=O)CCCCCC(=O)Nc3ccccc3N)ccc2O[C@H]1CN(C)S(=O)(=O)c1ccc(F)cc1 | -11%
CCCN(C)C[C@@H]1OCc2cnnn2CCCC(=O)N([C@H](C)CO)C[C@@H]1C | 0.738%
C[C@H]1CN([C@@H](C)CO)C(=O)Cc2cc(NC(=O)CCCN(C)C)ccc2O[C@@H]1CN(C)Cc1ccc(-c2ccccc2)cc1 | -8.76%
C[C@H]1CN([C@@H](C)CO)C(=O)Cc2cc(NC(=O)C3CC3)ccc2O[C@H]1CN(C)S(=O)(=O)c1ccc(Cl)cc1 | 52.2% (active)
Cc1ccc(S(=O)(=O)CCC(=O)Nc2nnc(CC(C)C)s2)cc1 | -2.4%
Cc1ccc2nc(-c3ccncc3)cc(C(=O)Nc3ccc4c(c3)OCCO4)c2c1 | 57.8% (active)
Cc1ccc2nc(-c3ccncc3)cc(C(=O)Nc3ccc(OC(F)F)cc3)c2c1 | 54% (active)
COc1ccc(CNS(=O)(=O)c2ccc(-c3cnc(C4CC4)o3)cc2)cc1 | 4.87%
O=C(c1ccc(F)cc1)N1CC(=O)N2[C@H](C1)[C@@H](c1ccc(C#CC3CC3)cc1)[C@@H]2CO | -6.65%
C[C@@H]1CCCCO[C@@H](CN(C)C(=O)c2ccccc2)[C@H](C)CN([C@@H](C)CO)C(=O)c2cc(NS(=O)(=O)c3cn(C)cn3)ccc2O1 | -5.15%
COC(=O)C(CC#Cc1ccc2c(c1)[C@]1(C(=O)N2)[C@H](c2ccccc2OCCO)N2[C@H](c3ccccc3)[C@H](c3ccccc3)OC(=O)[C@H]2[C@@H]1C(N)=O)C(=O)OC | 70.7% (active)
Cc1ccccc1S(=O)(=O)N1C[C@@H]2N[C@H](C1)C2c1ccc(-c2cccc(C(=O)N(C)C)c2)cc1 (stereo partly drawn) | -5.91%
C[C@@H]1CCCCO[C@@H](CN(C)C(=O)Nc2ccc3c(c2)OCO3)[C@H](C)CN([C@H](C)CO)C(=O)c2cc(NC(=O)CCCN(C)C)ccc2O1 | -6.47%
O=C1/C(=C\c2ccc([N+](=O)[O-])cc2)CS(=O)(=O)C/C1=C/c1ccc([N+](=O)[O-])cc1 | 74.9% (active)
CCCN1C[C@@H](C)[C@@H](OC)CN(C)C(=O)c2cc(NC(=O)C3CCC3)ccc2OC[C@H]1C | 4.62%
C[C@H](CO)N1C[C@H](C)[C@@H](CN(C)Cc2ccncc2)Oc2ncc(C#CC3CC3)cc2C1=O | -3.48%
C[C@H](CO)N1C[C@H](C)[C@@H](CN(C)S(=O)(=O)c2cn(C)cn2)OCCCC[C@H](C)Oc2ccc(NC(=O)Cc3ccccc3)cc2C1=O | 2.69%
